The whole screen tested about 23,000 compounds, of which about 30 (0.1%) showed an effect of 50% or more. What follows is part of a selection rich in strong results, with near analogues and random picks from the rest. Results with a measured potency or affinity are listed apart.

This is an account of results in ChEMBL document CHEMBL4513160, “CO-ADD screening of MMV (CH) - Small Polar Library”.

The assay relates to Pseudomonas aeruginosa. Conditions: Concentration 300 ug.mL-1; ASSAY_TEST Inhibition of Bacterial Growth; detection method Absorption (OD600); MEDIA CAMHB; plate type 384well; NBS; CORNING #3640; time 18 hr.
`CCc1ccc(C2CNCCO2)cc1` (stereo unspecified): the Inhibition amounted to 46.05%.

One may read the Inhibition as the share of the control response that was lost under treatment. Lower therefore signals a weak effect.
